± gives the standard deviation of the averaged measurements.
Key:
Experiment in all cases: relative enzymatic activity vs untreated control (fraction); higher = less inhibition
Conditions in all cases: 100 µM; incubation time: 2 h at 37 C
DNA gyrase = system: DNA gyrase
Description: (§1)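 In vitro enzymatic inhibition assays (ProFoldin kits) for 12 purified essential E. coli enzymes or complexes, each treated with 218 active antibacterial compounds at 100 µM for 2 h at 37°C. Read-outs were fluorescence or absorbance (phosphate detection, dye binding), converted to activity via standard curves and expressed relative to untreated DMSO controls.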

DNA helicase = DNA helicase (UniProt P0ACB1)
Description: as §1

DNA ligase = DNA ligase (UniProt B1XA82)
Description: as §1

DNA polymerase = DNA polymerase (UniProt P10443)
Description: as §1

DNA primase = DNA primase (UniProt P0ABS7)
Description: as §1

GlmU = GlmU (UniProt A7ZTU1)
Description: as §1

Guanlyate kinase = Guanlyate kinase (UniProt Q0TBG1)
Description: as §1

MurA = MurA (UniProt Q3YX52)
Description: as §1

MurD = biological target: T1, MurD (UniProt P14900)
T1 sequence (whole entry): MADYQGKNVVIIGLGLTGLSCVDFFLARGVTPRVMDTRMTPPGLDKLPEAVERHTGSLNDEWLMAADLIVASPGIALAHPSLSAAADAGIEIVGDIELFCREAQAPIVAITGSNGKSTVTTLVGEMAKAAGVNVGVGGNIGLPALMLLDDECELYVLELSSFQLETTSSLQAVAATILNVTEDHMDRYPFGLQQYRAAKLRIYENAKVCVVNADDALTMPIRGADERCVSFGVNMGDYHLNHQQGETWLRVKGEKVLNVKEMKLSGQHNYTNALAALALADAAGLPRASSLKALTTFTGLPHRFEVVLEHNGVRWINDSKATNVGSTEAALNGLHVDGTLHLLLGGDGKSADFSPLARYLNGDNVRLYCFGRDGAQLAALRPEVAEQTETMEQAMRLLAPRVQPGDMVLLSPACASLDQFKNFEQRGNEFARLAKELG
Description: as §1

MurF = biological target: T2, MurF (UniProt P11880)
T2 sequence (whole entry): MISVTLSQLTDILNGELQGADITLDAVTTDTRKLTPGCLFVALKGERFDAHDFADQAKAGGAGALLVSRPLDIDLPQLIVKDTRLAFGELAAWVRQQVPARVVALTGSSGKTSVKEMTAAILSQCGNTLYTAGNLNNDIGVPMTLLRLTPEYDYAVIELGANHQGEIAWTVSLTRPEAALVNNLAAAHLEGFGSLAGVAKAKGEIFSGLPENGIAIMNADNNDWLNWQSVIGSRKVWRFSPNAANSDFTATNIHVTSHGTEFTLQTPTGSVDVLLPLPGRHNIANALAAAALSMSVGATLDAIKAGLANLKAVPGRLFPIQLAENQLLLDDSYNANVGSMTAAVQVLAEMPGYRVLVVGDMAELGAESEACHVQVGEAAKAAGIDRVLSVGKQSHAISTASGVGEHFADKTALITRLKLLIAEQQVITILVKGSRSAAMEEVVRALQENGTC
Description: as §1

RNA polymerase = system: RNA polymerase
Description: as §1

Sequence of Guanlyate kinase (Q0TBG1 whole entry): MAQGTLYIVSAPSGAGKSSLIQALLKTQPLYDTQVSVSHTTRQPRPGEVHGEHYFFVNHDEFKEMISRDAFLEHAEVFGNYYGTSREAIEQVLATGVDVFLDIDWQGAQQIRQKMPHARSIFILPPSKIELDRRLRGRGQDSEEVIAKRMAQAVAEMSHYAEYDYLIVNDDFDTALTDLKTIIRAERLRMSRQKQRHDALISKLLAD
Sequence of GlmU (A7ZTU1 whole entry, looked up): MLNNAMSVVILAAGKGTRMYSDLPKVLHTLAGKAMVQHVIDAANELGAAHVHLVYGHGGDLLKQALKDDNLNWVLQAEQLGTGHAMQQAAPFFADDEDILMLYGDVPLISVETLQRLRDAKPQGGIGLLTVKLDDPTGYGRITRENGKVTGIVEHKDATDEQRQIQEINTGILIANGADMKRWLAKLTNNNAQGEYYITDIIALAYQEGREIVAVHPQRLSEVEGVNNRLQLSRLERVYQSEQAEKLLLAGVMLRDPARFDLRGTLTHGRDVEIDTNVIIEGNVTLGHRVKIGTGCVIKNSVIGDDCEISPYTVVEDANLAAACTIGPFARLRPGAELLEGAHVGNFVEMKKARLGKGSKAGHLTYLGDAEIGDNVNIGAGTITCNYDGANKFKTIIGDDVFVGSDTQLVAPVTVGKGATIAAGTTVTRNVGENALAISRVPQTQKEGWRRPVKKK
Sequence of DNA polymerase (P10443 whole entry): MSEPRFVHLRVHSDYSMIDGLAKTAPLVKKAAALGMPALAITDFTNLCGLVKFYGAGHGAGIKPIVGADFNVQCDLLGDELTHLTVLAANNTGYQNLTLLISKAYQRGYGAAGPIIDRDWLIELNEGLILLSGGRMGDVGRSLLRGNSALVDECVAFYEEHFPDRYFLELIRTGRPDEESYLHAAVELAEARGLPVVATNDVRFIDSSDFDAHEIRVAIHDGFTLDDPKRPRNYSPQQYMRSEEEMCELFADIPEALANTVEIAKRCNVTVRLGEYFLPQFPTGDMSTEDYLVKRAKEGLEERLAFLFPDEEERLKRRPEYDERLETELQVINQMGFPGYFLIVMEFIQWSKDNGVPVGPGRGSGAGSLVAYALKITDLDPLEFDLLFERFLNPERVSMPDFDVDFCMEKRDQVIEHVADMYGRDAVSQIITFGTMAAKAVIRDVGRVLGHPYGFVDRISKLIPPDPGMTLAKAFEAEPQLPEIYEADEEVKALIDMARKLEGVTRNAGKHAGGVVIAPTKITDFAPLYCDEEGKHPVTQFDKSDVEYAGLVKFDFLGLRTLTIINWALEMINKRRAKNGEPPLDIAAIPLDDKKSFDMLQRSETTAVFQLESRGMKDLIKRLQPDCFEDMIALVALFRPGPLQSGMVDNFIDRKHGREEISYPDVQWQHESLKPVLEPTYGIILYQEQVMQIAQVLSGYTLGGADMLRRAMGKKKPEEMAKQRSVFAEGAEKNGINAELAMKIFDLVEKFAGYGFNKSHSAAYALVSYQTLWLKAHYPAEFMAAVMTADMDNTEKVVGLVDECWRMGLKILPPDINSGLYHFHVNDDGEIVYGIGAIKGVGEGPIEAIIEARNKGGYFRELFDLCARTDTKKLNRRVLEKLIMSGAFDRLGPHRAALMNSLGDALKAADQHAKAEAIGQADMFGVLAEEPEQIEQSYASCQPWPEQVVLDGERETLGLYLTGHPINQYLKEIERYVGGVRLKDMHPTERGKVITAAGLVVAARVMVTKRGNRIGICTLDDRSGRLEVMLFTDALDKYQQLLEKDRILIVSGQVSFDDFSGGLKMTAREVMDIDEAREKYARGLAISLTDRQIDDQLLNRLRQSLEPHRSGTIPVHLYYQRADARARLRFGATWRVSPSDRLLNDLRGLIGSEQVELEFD
Sequence of DNA primase (P0ABS7 whole entry): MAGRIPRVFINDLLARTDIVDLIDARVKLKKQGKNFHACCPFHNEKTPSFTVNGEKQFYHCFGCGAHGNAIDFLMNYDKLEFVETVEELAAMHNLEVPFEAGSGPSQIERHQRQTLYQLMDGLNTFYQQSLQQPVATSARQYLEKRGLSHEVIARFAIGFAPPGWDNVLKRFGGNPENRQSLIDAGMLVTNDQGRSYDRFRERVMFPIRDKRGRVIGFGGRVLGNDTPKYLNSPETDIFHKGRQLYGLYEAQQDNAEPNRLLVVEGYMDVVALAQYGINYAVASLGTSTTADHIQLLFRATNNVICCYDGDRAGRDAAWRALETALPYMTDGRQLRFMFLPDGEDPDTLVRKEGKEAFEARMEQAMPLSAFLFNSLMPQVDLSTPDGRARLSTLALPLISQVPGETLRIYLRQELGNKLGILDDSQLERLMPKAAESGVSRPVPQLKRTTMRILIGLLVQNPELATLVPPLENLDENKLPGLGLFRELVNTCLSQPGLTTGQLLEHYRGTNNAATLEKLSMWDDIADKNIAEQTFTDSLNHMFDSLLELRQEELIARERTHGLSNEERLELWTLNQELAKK
Sequence of MurA (Q3YX52 whole entry): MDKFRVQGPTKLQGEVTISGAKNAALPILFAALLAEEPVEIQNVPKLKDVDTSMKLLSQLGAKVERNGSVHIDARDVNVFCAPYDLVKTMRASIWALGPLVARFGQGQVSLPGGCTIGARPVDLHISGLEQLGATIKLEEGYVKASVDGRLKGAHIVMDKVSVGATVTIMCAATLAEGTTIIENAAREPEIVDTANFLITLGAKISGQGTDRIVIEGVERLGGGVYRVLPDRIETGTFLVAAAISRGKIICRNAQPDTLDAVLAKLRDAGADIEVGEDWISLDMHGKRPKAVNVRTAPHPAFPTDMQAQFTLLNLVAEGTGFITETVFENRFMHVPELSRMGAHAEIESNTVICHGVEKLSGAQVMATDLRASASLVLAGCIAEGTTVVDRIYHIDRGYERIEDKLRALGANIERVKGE
Sequence of DNA ligase (B1XA82 whole entry): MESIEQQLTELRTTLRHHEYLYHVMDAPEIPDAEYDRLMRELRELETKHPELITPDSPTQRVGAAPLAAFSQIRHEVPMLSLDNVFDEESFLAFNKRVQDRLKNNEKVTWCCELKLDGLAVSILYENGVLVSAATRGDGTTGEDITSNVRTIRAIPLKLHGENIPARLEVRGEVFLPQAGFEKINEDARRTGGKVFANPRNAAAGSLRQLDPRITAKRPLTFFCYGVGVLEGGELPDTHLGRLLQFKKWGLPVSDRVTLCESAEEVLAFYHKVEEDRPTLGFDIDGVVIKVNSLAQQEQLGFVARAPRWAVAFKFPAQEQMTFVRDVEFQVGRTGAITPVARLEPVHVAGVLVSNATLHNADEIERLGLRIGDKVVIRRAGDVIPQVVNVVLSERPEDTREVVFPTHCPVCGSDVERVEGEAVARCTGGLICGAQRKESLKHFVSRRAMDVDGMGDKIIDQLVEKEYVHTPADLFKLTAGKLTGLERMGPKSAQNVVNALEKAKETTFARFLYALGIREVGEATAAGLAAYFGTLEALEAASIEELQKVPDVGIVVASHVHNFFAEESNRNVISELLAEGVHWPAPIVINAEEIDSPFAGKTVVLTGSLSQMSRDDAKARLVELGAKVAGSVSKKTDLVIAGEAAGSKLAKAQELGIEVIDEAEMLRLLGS
Sequence of DNA helicase (P0ACB1 whole entry): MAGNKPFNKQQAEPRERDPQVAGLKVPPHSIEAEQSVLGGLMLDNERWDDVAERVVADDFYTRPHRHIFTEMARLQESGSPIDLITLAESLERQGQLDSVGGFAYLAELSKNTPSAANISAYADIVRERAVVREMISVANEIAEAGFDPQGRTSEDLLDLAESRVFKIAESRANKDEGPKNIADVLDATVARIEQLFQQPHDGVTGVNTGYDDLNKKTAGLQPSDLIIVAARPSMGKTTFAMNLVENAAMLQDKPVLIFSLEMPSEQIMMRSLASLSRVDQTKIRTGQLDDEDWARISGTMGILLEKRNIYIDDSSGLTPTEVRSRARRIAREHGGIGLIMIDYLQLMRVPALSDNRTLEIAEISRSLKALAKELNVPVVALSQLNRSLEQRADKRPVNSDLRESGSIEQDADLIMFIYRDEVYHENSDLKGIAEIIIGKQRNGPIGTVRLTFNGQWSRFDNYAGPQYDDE

Row | Structure (SMILES) | relative enzymatic activity (DNA gyrase) | relative enzymatic activity (DNA helicase) | relative enzymatic activity (DNA ligase) | relative enzymatic activity (DNA polymerase) | relative enzymatic activity (DNA primase) | relative enzymatic activity (GlmU) | relative enzymatic activity (Guanlyate kinase) | relative enzymatic activity (MurA) | relative enzymatic activity (MurD) | relative enzymatic activity (MurF) | relative enzymatic activity (RNA polymerase)
1 | CN1CCN(c2c(F)cc3c(=O)c(C(=O)O)cn4c3c2SCC4)CC1 | 0.0039 ± 0.0055 | 0.623 ± 0.2 | 1.02 ± 0.03 | 1.21 ± 0.25 | 0.807 ± 0.022 | 0.952 ± 0.026 | 0.926 ± 0.19 | 0.7644 ± 0.0074 | 0.608 ± 0.44 | 0.899 ± 0.27 | 0.844 ± 0.023
2 | O=C1OCCN1N=Cc1ccc([N+](=O)[O-])o1 | 1.13 ± 0.099 | 0.454 ± 0.088 | 1.02 ± 0.015 | 1.35 ± 0.37 | 0.747 ± 0.22 | 0.974 ± 0.017 | 1.01 ± 0.042 | 0.649 ± 0.12 | 0.565 ± 0.37 | 0.947 ± 0.16 | 0.941 ± 0.097
3 | CC(C)(O/N=C(\C(=O)N[C@@H]1C(=O)N2C(C(=O)O)=C(C[n+]3ccccc3)CS[C@H]12)c1csc(N)n1)C(=O)O | 0.662 ± 0.56 | 0.577 ± 0.24 | 0.86 ± 0.088 | 1.1 ± 0.22 | 0.791 ± 0.01 | 1.01 ± 0.032 | 0.94 ± 0.075 | 0.0696 ± 0.019 | 0.613 ± 0.43 | 0.935 ± 0.24 | 0.829 ± 0.16
4 | CCn1cc(C(=O)O)c(=O)c2cc(F)c(N3CCN(C(=S)Nc4cc(C(F)(F)F)ccc4Cl)CC3)cc21 | 0.0352 ± 0.05 | 0.303 ± 0.029 | 0.85 ± 0.036 | 0.51 ± 0.72 | 1.49 ± 0.75 | 1.03 ± 0.024 | 0.915 ± 0.081 | 0.654 ± 0.18 | 0.629 ± 0.41 | 0.996 ± 0.24 | 1.17 ± 0.075
5 | NC[C@H]1OB(O)c2c(OCCCO)cccc21 | 0.84 ± 0.32 | 0.308 ± 0.43 | 0.887 ± 0.13 | 1.08 ± 0.082 | 0.8235 ± 0.0023 | 0.922 ± 0.11 | 0.991 ± 0.1 | 0.709 ± 0.16 | 0.564 ± 0.35 | 1.17 ± 0.024 | 0.871 ± 0.073
6 | COc1c(N2CCNC(C)C2)c(F)cc2c(=O)c(C(=O)O)cn(C3CC3)c12 (configuration not stated) | 0.0476 ± 0.067 | 0.48 ± 0.021 | 0.942 ± 0.14 | 1.09 ± 0.15 | 0.876 ± 0.017 | 0.989 ± 0.034 | 0.899 ± 0.084 | 0.804 ± 0.16 | 0.577 ± 0.36 | 0.942 ± 0.26 | 0.763 ± 0.0079
7 | CCCN1C[C@H](C)[C@@H](O)[C@](C)(O)[C@@H](CC)OC(=O)[C@H](C)[C@@H](O[C@H]2C[C@@](C)(OC)[C@@H](O)[C@H](C)O2)[C@H](C)[C@@H](O[C@@H]2O[C@H](C)C[C@H](N(C)C)[C@H]2O)[C@](C)(O)C[C@H]1C | 0.764 ± 0.38 | 0.556 ± 0.17 | 0.802 ± 0.014 | 1.09 ± 0.11 | 0.868 ± 0.012 | 1.073 ± 0.0078 | 0.858 ± 0.12 | 0.761 ± 0.074 | 0.596 ± 0.42 | 0.968 ± 0.17 | 0.766 ± 0.12
8 | C=C1c2cccc(O)c2C(=O)C2=C(O)C3(O)C(=O)C(C(N)=O)=C(O)C(N(C)C)C3C(O)C12.Cl (configuration not stated) | 0.0714 ± 0.1 | 0.143 ± 0.031 | 0.963 ± 0.19 | 0.187 ± 0.022 | 0.399 ± 0.077 | 1 ± 0.011 | 0.376 ± 0.018 | 0.0701 ± 0.026 | 0.62 ± 0.43 | 0.937 ± 0.28 | 0.052 ± 0.025
9 | N[C@@H](C(=O)N[C@@H]1C(=O)N2C(C(=O)O)=C(Cl)CC[C@H]12)c1ccccc1 | 0.732 ± 0.43 | 0.524 ± 0.089 | 0.931 ± 0.12 | 1.03 ± 0.087 | 0.831 ± 0.025 | 1 ± 0.036 | 0.943 ± 0.061 | 0.582 ± 0.21 | 0.603 ± 0.4 | 0.963 ± 0.22 | 0.811 ± 0.13
10 | CC(=O)OCC1=C(C(=O)[O-])N2C(=O)C(NC(=O)Cc3cccs3)C2SC1.[Na+] (configuration not stated) | 0.626 ± 0.6 | 0.395 ± 0.012 | 1.26 ± 0.12 | 1.09 ± 0.26 | 0.713 ± 0.036 | 1 ± 0.084 | 0.974 ± 0.057 | 0.0754 ± 0.023 | 0.597 ± 0.38 | 0.958 ± 0.23 | 0.622 ± 0.13
11 | Cc1scc2c1N(C(=O)CN1CCN(C)CC1)c1ccccc1NC2=O.Cl | 0.878 ± 0.31 | 0.526 ± 0.058 | 1.12 ± 0.35 | 1.17 ± 0.21 | 0.65 ± 0.14 | 1.1 ± 0.12 | 0.9435 ± 0.0079 | 0.703 ± 0.12 | 0.608 ± 0.41 | 0.931 ± 0.16 | 0.841 ± 0.091
12 | O=C(O)c1cn(C2CC2)c2cc(N3CCC(O)(COc4ccc(N5C[C@H](CO)OC5=O)cc4F)CC3)c(F)cc2c1=O | 0.0421 ± 0.059 | 0.414 ± 0.095 | 0.9068 ± 0.0026 | 1.13 ± 0.22 | 0.851 ± 0.039 | 0.9967 ± 0.0077 | 0.905 ± 0.15 | 0.608 ± 0.25 | 0.583 ± 0.39 | 1.22 ± 0.022 | 0.8 ± 0.067
13 | CN(C)c1ccc(O)c2c1C[C@H]1C[C@H]3[C@H](N(C)C)C(=O)[C@@H](C(N)=O)C(=O)[C@@]3(O)C(=O)[C@H]1C2=O | 0.636 ± 0.27 | 0.47 ± 0.11 | 0.8372 ± 0.0039 | 0.973 ± 0.03 | 0.776 ± 0.056 | 1.03 ± 0.019 | 0.692 ± 0.016 | 0.306 ± 0.14 | 0.607 ± 0.43 | 0.981 ± 0.18 | 0.686 ± 0.011
14 | Cl.O=C(O)c1cn(-c2ccc(F)cc2)c2cc(N3CCNCC3)c(F)cc2c1=O | 0.0194 ± 0.027 | 0.484 ± 0.099 | 1.18 ± 0.41 | 1.19 ± 0.31 | 0.688 ± 0.12 | 0.955 ± 0.031 | 0.73 ± 0.11 | 0.698 ± 0.044 | 0.595 ± 0.41 | 0.919 ± 0.24 | 0.228 ± 0.089
15 | CON=C(C(=O)NC1C(=O)N2C(C(=O)O)=C(C[N+]3(C)CCCC3)CSC12)c1csc(N)n1.[Cl-] (configuration not stated) | 0.384 ± 0.0047 | 0.431 ± 0.059 | 1.345 ± 0.0088 | 1.28 ± 0.35 | 0.724 ± 0.23 | 0.969 ± 0.022 | 1.02 ± 0.026 | 0.222 ± 0.0031 | 0.568 ± 0.37 | 0.962 ± 0.17 | 0.897 ± 0.023
16 | NCCONC(=O)[C@@H]1CC[C@@H]2CN1C(=O)N2OS(=O)(=O)O | 0.796 ± 0.34 | 0.527 ± 0.074 | 1.08 ± 0.078 | 1.13 ± 0.22 | 0.762 ± 0.033 | 1.02 ± 0.082 | 1.01 ± 0.12 | 0.709 ± 0.27 | 0.562 ± 0.36 | 0.971 ± 0.24 | 0.902 ± 0.075
17 | CCCC[P+](CCCC)(CCCC)Cc1ccc(NC(=O)[C@H](Cc2ccc3ccccc3c2)N/C(=N/C2CCCCC2)NC2CCCCC2)cc1 | 0.00696 ± 0.0098 | 0.0186 ± 0.0015 | 1.08 ± 0.094 | 0.73 ± 0.026 | 0.595 ± 0.0097 | 0.134 ± 0.011 | 0.223 ± 0.023 | 0.0355 ± 0.0073 | 0.167 ± 0.12 | 0.108 ± 0.017 | 0.346 ± 0.01

— the supplement of paper PMC9446081
